The values below come from PubChem BioAssay (NCATS).

Inconclusive results are not listed. Values without a mark were called inactive. Activity calls are given as the source filed them. Calls come from the whole dose curve; as a rule, active = well fitted cell-killing curve with a large enough effect; inconclusive = small, poorly fitted or top-dose-only effect; inactive = no such curve, though single readings can be large or run the other way. Numbered stars: 1 amine (or outer) side, 2 acyl side, 3 side chain; on linkers, the order of the positions; unused ones are H or OH. Bridge positions count the residues as written; N and C are the ends. Square brackets hold non-standard residues; d marks the D form. Peptide text beside a SMILES is read from it. I, II: the chains in the order shown. Actinocin(9to1) = Cc1c2oc3c(C)ccc(C(=O)[*:1])c3nc-2c(C(=O)[*:2])c(N)c1=O; NMeV = CN[C@H](C(=O)O)C(C)C; Sar = CNCC(=O)O
% is set by controls: 0 for no effect and ±100 for the full control effect; potency is the fitted concentration of half-maximal effect.

The nature of the assay: qHTS of pediatric cancer cell lines to identify multiple opportunities for drug repurposing: Confirmatory screen for TC32 cells (AID 1347118).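 Note: cells exposed to compound for 48 h before the read; nearly all actives have a fitted effect of over 65% in size.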 The note with it: TC32 Ewing sarcoma cells viability qHTS; series mostly up to 45.9 µM; activity change, negative = cytotoxicity: at the top concentration. From the text:
Drug repurposing or repositioning has been offered as a strategy for drug development in oncology programs. This approach has special potential for childhood cancers and other rare or orphan diseases, where the expected return on new drug development has been a disincentive to pharmaceuticals.
In this project we exploit the poly-pharmacology of drugs to discover new indications via phenotypic screening of a panel of 19 well-characterized cell lines derived from solid tumors seen in children and adolescents. The goal is to identify approved drugs with previously unrecognized anticancer properties that has the potential to reveal new mechanisms and biological processes involved in carcinogenesis or drug resistance. We employed a titration-based paradigm (quantitative high-throughput screening or qHTS), where all compounds were tested at multiple concentrations for their effect on cell viability. Concentration-response curves (CRCs) were derived directly from the primary screen, and both potency and efficacy values were used to identify compounds with robust bioactivity profiles. We screened the NIH Chemical Genomics Center (NCGC) Pharmaceutical Collection (NPC) and Mechanism Interrogation Plate (MIPE) small molecule collections of approved and investigational compounds against these cell lines; and measured metabolically active cells after 48 hours of compound treatment as a proxy for cell viability.
Assay Submitter: Nathalia J. Martinez, National Center for Advancing Translational Sciences, National Institutes of Health, Rockville, MD, USA; email: natalia.martinez@nih.gov
[1] Shen, M et al. Quantitative high-throughput phenotypic screening of pediatric cancer cell lines identifies multiple opportunities for drug repurposing. Oncotarget 2017 Dec 19;9(4):4758-4772. PMID 29435139.
The cells were obtained from University of North Carolina (UNC), Pediatric Preclinical Testing Program (PPT), and Coriell Institute (CI).
qHTS cell viability assay:
Cells were assayed in growth media at a density of 500-1,000 cells/well. Five microliters of cells were dispensed into 1,536-well, white, solid-bottom, TC-treated plates (Greiner Bio One) using a multidrop dispenser and incubated at 37 degrees C, 5% CO2, under a humidified atmosphere for 5 hours. Twenty-three nanoliters of compounds and controls (neutral control DMSO or positive control bortezomib at final concentration of 2.3 uM) were subsequently transferred by Kalypsys pintool. For primary screens, the MIPE collection was tested at 11-point dilutions (final concentrations range from 0.78 nM to 46 µM) and the NPC collection at 8-point dilutions (final concentrations range from 0.59 nM to 46 µM). Compounds tested in follow-up screens were assayed at 11-point dilutions. Cells were incubated for 48 hours, followed by addition of 3 uL of CellTiter-Glo (Promega). After a 15min incubation at room temperature, samples were analyzed for luminescence intensity using a ViewLux High-throughput CCD imager equipped with clear filters.
For the molecule `C=C1C[C@H]2[C@@H]3C=C(C)C4=CC(=O)CC[C@]4(C)[C@H]3CC[C@]2(C)[C@@]1(OC(C)=O)C(C)=O`, the Potency is 6.57 µM (active). Same read-out and setting: the value for `CN(C)C(=S)SC(=S)N(C)C` was 3.69 µM (active); that for `CC(=O)Oc1ccc(C(c2ccc(OC(C)=O)cc2)c2ccccn2)cc1` was 6.57 µM (active). On the same count and under the same terms, the value for `Oc1ccc(O)cc1` was 20.8 µM (active); that for `CC(=O)OCC(=O)[C@@]1(O)[C@H](C)C[C@H]2[C@@H]3CCC4=CC(=O)C=C[C@]4(C)[C@@]3(F)[C@@H](O)C[C@@]21C` was 18.5 µM (active). For `C[C@]12C=CC(=O)C=C1[C@@H](F)C[C@@H]1[C@@H]2[C@@H](O)C[C@@]2(C)[C@H]1CC[C@]2(O)C(=O)CO`, the “activity change, negative = cytotoxicity” value was 4.45%. Regarding `NC(=O)CC[C@@H]1NC(=O)[C@H](Cc2ccccc2)NC(=O)[C@H](Cc2ccc(O)cc2)NC(=O)CCSSC[C@@H](C(=O)N2CCC[C@H]2C(=O)N[C@@H](CCCN=C(N)N)C(=O)NCC(N)=O)NC(=O)[C@H](CC(N)=O)NC1=O`, the “activity change, negative = cytotoxicity” value was -5.31%. On the same count and under the same terms, the value for `C[C@H]1C[C@H]2[C@@H]3CCC4=CC(=O)C=C[C@]4(C)[C@@]3(Cl)[C@@H](O)C[C@]2(C)[C@@]1(O)C(=O)CO` was -2.62%; that for `C[C@@H]1C[C@H]2[C@@H]3CCC4=CC(=O)C=C[C@]4(C)[C@@]3(F)[C@@H](O)C[C@]2(C)[C@H]1C(=O)CO` was -20.7%; that for `CC(=O)OCC(=O)[C@@]1(O)CC[C@H]2[C@@H]3CCC4=CC(=O)C=C[C@]4(C)[C@H]3[C@@H](O)C[C@@]21C` was 4.02%. As to `COc1cc(C=C2CCC/C(=C\c3ccc(O)c(OC)c3)C2=O)ccc1O`, the Potency is 0.414 µM (active). As for `CCOc1ccc2nc3cc(N)ccc3c(N)c2c1`, the Potency was 2.61 µM (active). Same read-out and setting: the same measure for `CCC(C(=O)OCCN(CC)CC)c1ccccc1` (centres undefined): 10.4 µM (active); for `C[n+]1c2cc(N)ccc2cc2ccc(N)cc21` (tested in a mixture with another compound): 5.85 µM (active); for `CC(=O)OCC(=O)[C@@]12N=C(C)O[C@@H]1C[C@H]1[C@@H]3CCC4=CC(=O)C=C[C@]4(C)[C@H]3[C@@H](O)C[C@@]12C`: 0.369 µM (active).

For the molecule `CN(C)/N=N/c1nc[nH]c1C(N)=O`, the Potency was 23.3 µM (active). Regarding `CC(=O)OCC(=O)[C@@]12OC(C)(C)O[C@@H]1C[C@H]1[C@@H]3C[C@H](F)C4=CC(=O)C=C[C@]4(C)[C@@]3(F)[C@@H](O)C[C@@]12C`, the “activity change, negative = cytotoxicity” value was -31.4%.

With `CC1(C)O[C@@H]2C[C@H]3[C@@H]4CCC5=CC(=O)CC[C@]5(C)[C@@]4(F)[C@@H](O)C[C@]3(C)[C@]2(C(=O)CCl)O1`, the “activity change, negative = cytotoxicity” value was -14.9%.

As to `Cc1c2oc3c(C)ccc(C(=O)N[C@@H]4C(=O)N[C@H](C(C)C)C(=O)N5CCC[C@H]5C(=O)N(C)CC(=O)N(C)[C@@H](C(C)C)C(=O)O[C@@H]4C)c3nc-2c(C(=O)N[C@@H]2C(=O)N[C@H](C(C)C)C(=O)N3CCC[C@H]3C(=O)N(C)CC(=O)N(C)[C@@H](C(C)C)C(=O)O[C@@H]2C)c(N)c1=O` (I: T[dV]P[Sar][NMeV] / II: T[dV]P[Sar][NMeV]; ester I:1-I:C, II:1-II:C; linker I:N-II:N via Actinocin(9to1)), the Potency is 0.0093 µM (active). Turning to `CCCCC(CC)CN=C(N)NC(N)=NCCCCCCN=C(N)NC(N)=NCC(CC)CCCC` (centres undefined), the Potency is 8.27 µM (active). On the same count and under the same terms, the value for `COCc1c(C(C)C)nc(C(C)C)c(/C=C/[C@@H](O)C[C@@H](O)CC(=O)O)c1-c1ccc(F)cc1` was 0.928 µM (active). Regarding `CCCC(=O)O[C@]1(C(=O)CO)CC[C@H]2[C@@H]3CCC4=CC(=O)CC[C@]4(C)[C@H]3[C@@H](O)C[C@@]21C`, the “activity change, negative = cytotoxicity” value is -20.5%.

On to `CC(C)(C(=O)c1cccnc1)c1cccnc1`, for which the Potency is 3.29 µM (active). For `CC(=O)Oc1ccc2c(c1)CC[C@@H]1[C@@H]2CC[C@]2(C)[C@@H](O)CC[C@@H]12`, the Potency was 6.57 µM (active). On the same count and under the same terms, the value for `COc1cccc2c1C(=O)c1c(O)c3c(c(O)c1C2=O)C[C@@](O)(C(=O)CO)C[C@@H]3O[C@H]1C[C@H](N)[C@H](O)[C@H](C)O1` was 0.465 µM (active); that for `C[C@]12C=CC(=O)C=C1CC[C@@H]1[C@@H]2[C@@H](O)C[C@@]2(C)[C@H]1CC[C@]2(O)C(=O)CO` was 26.1 µM (active); that for `OC[C@H]1O[C@@H](n2cnc3c(=S)nc[nH]c32)[C@H](O)[C@@H]1O` was 2.33 µM (active). With `NC(CO)(CO)CO`, the Potency was 11.7 µM (active).

Turning to `O=C(CCCN1CCC(O)(c2ccc(Br)cc2)CC1)c1ccc(F)cc1`, the Potency was 2.61 µM (active).
